Assay in all cases: DAPPL (digital affinity profiling via proximity ligation, sequencing); 10 mM Tris-HCl pH 7.5, 50 mM NaCl, 1 mM DTT, 4% glycerol, room temperature, 30 min; GST-TFs on glutathione beads, 16-mer random dsDNA library, 0.1% formaldehyde crosslink after washing; high values mean tight binding
The target of one test is T1, FEV (Homo sapiens, UniProt Q99581 1-238).
T1 sequence: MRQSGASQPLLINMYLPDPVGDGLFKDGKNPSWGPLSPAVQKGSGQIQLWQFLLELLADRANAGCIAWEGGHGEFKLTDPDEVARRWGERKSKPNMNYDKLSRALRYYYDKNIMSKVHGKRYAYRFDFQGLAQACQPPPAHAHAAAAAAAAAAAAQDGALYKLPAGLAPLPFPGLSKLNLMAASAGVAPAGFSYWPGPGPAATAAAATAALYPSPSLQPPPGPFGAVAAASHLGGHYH
The settings on record: protein: recombinant; tags: N-terminal GST; dsDNA, one strand shown. The essentials: (§1)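 Human transcription factors were made in yeast as GST fusions, captured on glutathione beads and barcoded with DNA. With a tag-only sample included, the pool was incubated with 200 nmole of a random double-stranded 16-mer DNA library in Tris/NaCl/DTT/glycerol buffer at room temperature for 30 min, then crosslinked with 0.1% formaldehyde after washing, ligated by proximity, amplified and sequenced. For binding signal, each hexamer's read frequency for a factor is divided by its frequency for the tag-only sample.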

The next test concerns the target ETV5 (Homo sapiens, UniProt P41161 1-510). The settings on record: protein: recombinant; tags: N-terminal GST; dsDNA, one strand shown. The essentials:
as §1

The target in the next test is HSF1 (Homo sapiens, UniProt Q00613 1-529). The settings on record: protein: recombinant; tags: N-terminal GST; chain copies: 3; dsDNA, one strand shown. The essentials: as §1
Chain of HSF1 (Q00613 whole entry): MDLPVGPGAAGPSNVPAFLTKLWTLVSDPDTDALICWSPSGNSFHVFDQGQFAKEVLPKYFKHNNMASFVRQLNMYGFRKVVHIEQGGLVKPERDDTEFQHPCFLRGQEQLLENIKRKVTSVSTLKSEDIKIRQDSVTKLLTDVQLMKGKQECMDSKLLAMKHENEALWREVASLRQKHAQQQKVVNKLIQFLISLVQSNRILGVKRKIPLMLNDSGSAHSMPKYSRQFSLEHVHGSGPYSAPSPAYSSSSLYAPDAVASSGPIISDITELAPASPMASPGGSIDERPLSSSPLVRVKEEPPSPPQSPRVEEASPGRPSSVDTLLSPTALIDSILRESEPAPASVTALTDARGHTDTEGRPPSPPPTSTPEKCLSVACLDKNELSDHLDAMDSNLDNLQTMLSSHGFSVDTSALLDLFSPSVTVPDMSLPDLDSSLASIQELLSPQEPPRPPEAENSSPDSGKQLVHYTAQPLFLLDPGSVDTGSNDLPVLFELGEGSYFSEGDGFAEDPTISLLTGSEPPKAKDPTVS
Another test deals with T2, SPIC (Homo sapiens, UniProt Q8N5J4 1-248).
T2 sequence: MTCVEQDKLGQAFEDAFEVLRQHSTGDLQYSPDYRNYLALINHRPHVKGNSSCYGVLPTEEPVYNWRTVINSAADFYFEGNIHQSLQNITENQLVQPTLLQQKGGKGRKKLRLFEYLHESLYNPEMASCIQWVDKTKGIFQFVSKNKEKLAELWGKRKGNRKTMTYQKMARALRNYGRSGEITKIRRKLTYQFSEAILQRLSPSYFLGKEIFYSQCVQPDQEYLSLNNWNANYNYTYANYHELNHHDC
The settings on record: protein: recombinant; tags: N-terminal GST; dsDNA, one strand shown. The essentials: as §1

The target of the next test is ELF4 (Homo sapiens, UniProt Q99607 1-663). The settings on record: protein: recombinant; tags: N-terminal GST; dsDNA, one strand shown. The essentials:
as §1

For another test, the target named is T3, ELK4 (Homo sapiens, UniProt P28324-2 1-405).
T3 sequence: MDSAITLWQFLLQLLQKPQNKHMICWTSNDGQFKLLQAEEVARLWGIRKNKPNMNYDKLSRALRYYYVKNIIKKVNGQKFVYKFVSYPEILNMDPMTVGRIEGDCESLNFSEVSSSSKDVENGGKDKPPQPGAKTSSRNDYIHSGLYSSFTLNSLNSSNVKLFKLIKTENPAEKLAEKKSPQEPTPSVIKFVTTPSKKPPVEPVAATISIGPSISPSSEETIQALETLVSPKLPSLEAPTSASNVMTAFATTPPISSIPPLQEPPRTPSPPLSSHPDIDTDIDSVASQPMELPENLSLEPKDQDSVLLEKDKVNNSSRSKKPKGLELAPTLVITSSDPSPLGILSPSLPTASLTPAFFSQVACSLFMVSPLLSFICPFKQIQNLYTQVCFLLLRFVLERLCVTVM
The settings on record: protein: recombinant; tags: N-terminal GST; dsDNA, one strand shown. The essentials:
as §1

The target in a further test is T4, ETV2 (Homo sapiens, UniProt O00321 1-342).
T4 sequence: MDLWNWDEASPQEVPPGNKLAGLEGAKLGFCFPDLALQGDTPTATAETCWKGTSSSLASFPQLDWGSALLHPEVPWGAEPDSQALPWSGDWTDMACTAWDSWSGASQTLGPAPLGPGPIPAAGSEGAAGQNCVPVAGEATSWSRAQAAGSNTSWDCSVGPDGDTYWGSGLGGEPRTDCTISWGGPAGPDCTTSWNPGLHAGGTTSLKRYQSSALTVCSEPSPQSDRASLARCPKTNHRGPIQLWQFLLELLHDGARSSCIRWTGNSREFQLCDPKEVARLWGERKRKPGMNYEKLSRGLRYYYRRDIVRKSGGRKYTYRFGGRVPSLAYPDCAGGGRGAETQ
Particulars: protein: recombinant; tags: N-terminal GST; dsDNA, one strand shown. The essentials: as §1

A further test concerns the target T5, ELF3 (Homo sapiens, UniProt P78545 1-371).
T5 sequence: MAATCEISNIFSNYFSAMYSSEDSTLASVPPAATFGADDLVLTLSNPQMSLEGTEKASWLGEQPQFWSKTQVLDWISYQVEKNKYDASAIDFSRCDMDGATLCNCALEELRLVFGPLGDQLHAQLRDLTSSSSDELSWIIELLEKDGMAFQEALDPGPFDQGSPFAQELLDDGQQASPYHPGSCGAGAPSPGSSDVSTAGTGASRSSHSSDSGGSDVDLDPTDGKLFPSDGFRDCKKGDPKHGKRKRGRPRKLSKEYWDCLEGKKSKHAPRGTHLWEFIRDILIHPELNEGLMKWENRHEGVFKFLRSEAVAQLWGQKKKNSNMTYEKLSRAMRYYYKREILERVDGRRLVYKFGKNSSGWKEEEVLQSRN
The settings on record: protein: recombinant; tags: N-terminal GST; dsDNA, one strand shown. The essentials: as §1

Another test addresses CRX (Homo sapiens, UniProt O43186 1-299). Particulars: protein: recombinant; tags: N-terminal GST; dsDNA, one strand shown. The essentials: as §1
For a further test, the target named is ETV1 (Homo sapiens, UniProt P50549 1-477). The settings on record: protein: recombinant; tags: N-terminal GST; dsDNA, one strand shown. The essentials: as §1
Chain of ETV1 (P50549 whole entry): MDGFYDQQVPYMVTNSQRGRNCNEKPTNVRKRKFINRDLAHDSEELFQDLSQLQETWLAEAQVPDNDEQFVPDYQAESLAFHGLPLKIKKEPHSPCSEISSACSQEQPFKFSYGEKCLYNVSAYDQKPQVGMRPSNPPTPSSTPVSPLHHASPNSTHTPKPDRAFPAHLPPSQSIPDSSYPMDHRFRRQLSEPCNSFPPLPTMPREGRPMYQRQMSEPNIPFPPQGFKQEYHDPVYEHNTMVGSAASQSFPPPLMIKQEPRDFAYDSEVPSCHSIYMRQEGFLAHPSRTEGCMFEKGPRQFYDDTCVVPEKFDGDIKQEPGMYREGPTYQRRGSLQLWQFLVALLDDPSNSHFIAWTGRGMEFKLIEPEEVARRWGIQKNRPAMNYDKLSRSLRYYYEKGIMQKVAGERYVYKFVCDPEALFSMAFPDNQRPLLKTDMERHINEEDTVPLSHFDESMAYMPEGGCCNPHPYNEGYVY
The target of the next test is T6, ERF (Homo sapiens, UniProt P50548 1-548).
T6 sequence: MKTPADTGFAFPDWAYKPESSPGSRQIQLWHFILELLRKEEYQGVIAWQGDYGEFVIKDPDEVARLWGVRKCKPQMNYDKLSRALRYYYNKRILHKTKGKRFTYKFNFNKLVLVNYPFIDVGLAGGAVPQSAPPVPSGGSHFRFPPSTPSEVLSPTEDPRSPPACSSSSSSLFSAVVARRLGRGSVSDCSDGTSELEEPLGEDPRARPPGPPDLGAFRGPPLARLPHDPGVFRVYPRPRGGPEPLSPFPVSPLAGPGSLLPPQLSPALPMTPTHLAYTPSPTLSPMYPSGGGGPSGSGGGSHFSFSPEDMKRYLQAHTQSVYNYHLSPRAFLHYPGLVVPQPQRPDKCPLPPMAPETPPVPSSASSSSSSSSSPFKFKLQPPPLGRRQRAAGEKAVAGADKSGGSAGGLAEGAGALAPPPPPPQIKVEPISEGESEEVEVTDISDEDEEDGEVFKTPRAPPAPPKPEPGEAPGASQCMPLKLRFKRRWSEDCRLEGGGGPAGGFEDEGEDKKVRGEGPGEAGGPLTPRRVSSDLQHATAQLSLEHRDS
The settings on record: protein: recombinant; tags: N-terminal GST; dsDNA, one strand shown. The essentials:
as §1

The next test has as its target T7, ETV3L (Homo sapiens, UniProt Q6ZN32 1-361).
T7 sequence: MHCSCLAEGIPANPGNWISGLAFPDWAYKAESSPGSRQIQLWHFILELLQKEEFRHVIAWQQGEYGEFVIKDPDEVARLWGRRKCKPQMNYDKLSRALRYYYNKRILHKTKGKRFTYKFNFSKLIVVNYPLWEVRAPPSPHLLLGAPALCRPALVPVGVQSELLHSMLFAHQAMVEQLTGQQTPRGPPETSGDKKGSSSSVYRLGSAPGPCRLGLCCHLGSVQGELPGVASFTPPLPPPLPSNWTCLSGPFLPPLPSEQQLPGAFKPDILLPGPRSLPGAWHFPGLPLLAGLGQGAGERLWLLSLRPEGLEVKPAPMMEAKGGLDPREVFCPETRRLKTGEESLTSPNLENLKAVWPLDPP
Particulars: protein: recombinant; tags: N-terminal GST; dsDNA, one strand shown. The essentials:
as §1

The target of a further test is T8, ETS2 (Homo sapiens, UniProt P15036 1-469).
T8 sequence: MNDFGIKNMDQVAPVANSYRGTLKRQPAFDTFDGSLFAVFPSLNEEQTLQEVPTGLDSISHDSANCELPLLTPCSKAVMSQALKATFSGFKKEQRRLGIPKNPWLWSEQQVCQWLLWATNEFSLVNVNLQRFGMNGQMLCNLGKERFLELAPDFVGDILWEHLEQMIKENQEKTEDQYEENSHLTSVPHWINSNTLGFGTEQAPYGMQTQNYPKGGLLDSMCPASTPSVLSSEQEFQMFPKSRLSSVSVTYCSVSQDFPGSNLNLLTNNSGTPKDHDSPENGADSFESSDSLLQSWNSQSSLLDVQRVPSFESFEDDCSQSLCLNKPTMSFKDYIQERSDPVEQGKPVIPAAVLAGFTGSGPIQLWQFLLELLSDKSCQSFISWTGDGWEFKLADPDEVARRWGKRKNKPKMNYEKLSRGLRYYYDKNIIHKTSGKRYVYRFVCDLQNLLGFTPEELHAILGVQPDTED
Particulars: protein: recombinant; tags: N-terminal GST; dsDNA, one strand shown. The essentials: as §1

Another test concerns the target T9, SPDEF (Homo sapiens, UniProt O95238 1-335).
T9 sequence: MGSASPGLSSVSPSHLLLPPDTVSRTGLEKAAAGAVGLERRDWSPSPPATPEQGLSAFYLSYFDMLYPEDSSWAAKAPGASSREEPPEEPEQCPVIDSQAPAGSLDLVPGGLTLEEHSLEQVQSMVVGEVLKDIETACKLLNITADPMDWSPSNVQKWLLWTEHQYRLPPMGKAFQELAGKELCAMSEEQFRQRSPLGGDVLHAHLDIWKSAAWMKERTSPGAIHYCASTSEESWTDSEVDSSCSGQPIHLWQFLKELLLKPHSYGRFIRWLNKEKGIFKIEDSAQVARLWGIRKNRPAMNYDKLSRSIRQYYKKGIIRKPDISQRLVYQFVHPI
The settings on record: protein: recombinant; tags: N-terminal GST; dsDNA, one strand shown. The essentials:
as §1

The target in another test is T10, ETV7 (Homo sapiens, UniProt Q9Y603 1-341).
T10 sequence: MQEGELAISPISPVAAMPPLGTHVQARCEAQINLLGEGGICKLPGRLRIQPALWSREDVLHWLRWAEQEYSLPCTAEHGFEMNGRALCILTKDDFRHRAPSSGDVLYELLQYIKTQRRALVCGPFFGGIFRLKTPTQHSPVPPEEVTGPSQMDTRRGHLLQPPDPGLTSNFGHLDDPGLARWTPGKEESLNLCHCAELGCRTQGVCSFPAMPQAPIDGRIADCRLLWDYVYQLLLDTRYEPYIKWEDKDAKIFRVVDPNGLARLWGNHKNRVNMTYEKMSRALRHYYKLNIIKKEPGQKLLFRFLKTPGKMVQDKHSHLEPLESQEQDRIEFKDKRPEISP
Particulars: protein: recombinant; tags: N-terminal GST; dsDNA, one strand shown. The essentials:
as §1

The next test has as its target T11, ELF5 (Homo sapiens, UniProt Q9UKW6-2 1-255).
T11 sequence: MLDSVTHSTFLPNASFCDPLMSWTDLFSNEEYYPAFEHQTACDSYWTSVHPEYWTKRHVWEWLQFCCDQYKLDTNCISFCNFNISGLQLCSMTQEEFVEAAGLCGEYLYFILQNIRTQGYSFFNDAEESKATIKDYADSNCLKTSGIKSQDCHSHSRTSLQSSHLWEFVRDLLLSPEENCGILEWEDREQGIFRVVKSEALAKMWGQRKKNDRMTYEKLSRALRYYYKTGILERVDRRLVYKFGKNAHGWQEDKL
The settings on record: protein: recombinant; tags: N-terminal GST; dsDNA, one strand shown. The essentials:
as §1

In a further test the target is T12, ETV3 (Homo sapiens, UniProt P41162-2 1-143).
T12 sequence: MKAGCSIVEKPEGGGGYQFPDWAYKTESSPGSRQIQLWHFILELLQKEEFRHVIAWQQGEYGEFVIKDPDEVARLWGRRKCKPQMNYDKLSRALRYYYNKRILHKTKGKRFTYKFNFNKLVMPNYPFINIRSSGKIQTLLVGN
The settings on record: protein: recombinant; tags: N-terminal GST; dsDNA, one strand shown. The essentials: as §1

The target in a further test is ETV6 (Homo sapiens, UniProt P41212 1-452). Particulars: protein: recombinant; tags: N-terminal GST; dsDNA, one strand shown. The essentials: as §1
Chain of ETV6 (P41212 whole entry): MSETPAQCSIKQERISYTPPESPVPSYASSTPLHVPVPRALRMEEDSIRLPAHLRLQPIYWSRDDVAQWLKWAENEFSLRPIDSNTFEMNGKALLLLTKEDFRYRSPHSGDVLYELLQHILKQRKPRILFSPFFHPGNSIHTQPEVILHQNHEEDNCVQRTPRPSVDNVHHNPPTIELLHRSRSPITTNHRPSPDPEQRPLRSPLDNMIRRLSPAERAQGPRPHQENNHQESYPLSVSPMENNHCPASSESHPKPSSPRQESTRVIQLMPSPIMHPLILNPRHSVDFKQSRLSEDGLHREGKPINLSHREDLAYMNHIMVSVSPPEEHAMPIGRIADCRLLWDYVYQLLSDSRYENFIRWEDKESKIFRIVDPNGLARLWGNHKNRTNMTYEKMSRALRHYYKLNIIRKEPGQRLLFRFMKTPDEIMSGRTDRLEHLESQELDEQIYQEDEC

Chain of CRX (O43186 whole entry): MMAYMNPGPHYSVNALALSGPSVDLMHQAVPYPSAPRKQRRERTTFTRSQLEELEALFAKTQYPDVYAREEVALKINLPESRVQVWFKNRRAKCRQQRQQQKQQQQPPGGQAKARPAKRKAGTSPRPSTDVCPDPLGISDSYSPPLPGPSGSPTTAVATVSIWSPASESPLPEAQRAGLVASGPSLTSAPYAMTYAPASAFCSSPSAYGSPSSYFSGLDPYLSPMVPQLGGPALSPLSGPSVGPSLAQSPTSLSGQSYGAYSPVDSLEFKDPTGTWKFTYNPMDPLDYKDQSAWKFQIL
Chain of ELF4 (Q99607 whole entry): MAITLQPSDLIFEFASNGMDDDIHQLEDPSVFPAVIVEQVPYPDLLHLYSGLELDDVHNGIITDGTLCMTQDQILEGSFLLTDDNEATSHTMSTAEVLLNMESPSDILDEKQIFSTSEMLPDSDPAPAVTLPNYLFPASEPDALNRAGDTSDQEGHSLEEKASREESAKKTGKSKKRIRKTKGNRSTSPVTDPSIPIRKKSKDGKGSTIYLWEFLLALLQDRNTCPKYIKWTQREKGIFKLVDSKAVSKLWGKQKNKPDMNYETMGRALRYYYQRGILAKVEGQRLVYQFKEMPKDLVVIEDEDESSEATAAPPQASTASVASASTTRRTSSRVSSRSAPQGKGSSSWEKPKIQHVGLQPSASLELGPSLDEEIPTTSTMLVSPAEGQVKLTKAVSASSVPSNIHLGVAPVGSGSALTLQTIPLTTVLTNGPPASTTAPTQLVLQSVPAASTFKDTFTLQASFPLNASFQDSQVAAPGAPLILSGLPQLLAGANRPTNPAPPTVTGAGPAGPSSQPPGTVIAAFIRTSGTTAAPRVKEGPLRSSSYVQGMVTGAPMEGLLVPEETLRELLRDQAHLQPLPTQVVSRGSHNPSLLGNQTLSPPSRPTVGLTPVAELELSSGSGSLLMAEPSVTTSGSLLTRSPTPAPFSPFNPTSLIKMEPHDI
Chain of ETV5 (P41161 whole entry): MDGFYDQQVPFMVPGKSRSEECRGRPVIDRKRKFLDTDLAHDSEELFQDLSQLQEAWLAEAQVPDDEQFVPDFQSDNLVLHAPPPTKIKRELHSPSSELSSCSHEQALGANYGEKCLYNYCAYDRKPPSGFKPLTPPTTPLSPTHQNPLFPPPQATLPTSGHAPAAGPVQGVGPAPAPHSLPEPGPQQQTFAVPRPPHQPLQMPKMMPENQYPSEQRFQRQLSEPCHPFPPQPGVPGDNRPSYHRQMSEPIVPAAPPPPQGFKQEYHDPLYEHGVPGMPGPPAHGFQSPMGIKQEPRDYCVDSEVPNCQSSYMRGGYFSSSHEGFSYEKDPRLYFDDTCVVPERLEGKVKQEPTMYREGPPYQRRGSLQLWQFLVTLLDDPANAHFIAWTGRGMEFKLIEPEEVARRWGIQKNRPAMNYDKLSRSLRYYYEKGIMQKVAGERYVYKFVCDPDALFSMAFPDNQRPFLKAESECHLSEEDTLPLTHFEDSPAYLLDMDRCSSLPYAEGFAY

Regarding AGCTAC, the binding signal was 1.23 fold enrichment (6-mer frequency, TF over GST control) in the test with FEV; 1.21 fold enrichment (6-mer frequency, TF over GST control) with ETV5; 1.04 fold enrichment (6-mer frequency, TF over GST control) in the test with HSF1; 1.21 fold enrichment (6-mer frequency, TF over GST control) in the test with SPIC; 1.12 fold enrichment (6-mer frequency, TF over GST control) with ELF4; 1.25 fold enrichment (6-mer frequency, TF over GST control) with ELK4. Further, the binding signal with ETV2 is 1.03 fold enrichment (6-mer frequency, TF over GST control); in the test with ELF3 it was 1.34 fold enrichment (6-mer frequency, TF over GST control); in the test with CRX, 1.04 fold enrichment (6-mer frequency, TF over GST control); with ETV1, 1.21 fold enrichment (6-mer frequency, TF over GST control); with ERF, 1.25 fold enrichment (6-mer frequency, TF over GST control); in the test with ETV3L, 1.14 fold enrichment (6-mer frequency, TF over GST control). For the same sequence, the binding signal in the test with ETS2 was 1.09 fold enrichment (6-mer frequency, TF over GST control); with SPDEF, 1.02 fold enrichment (6-mer frequency, TF over GST control); with ETV7, 1.31 fold enrichment (6-mer frequency, TF over GST control); in the test with ELF5, 1.18 fold enrichment (6-mer frequency, TF over GST control); in the test with ETV3 it was 1.17 fold enrichment (6-mer frequency, TF over GST control); with ETV6, 1.22 fold enrichment (6-mer frequency, TF over GST control).

(Values after article PMC7862700, “An all-to-all approach to the identification of sequence-specific readers for epigenetic DNA modifications on cytosine”.)
